Assay results published in ChEMBL document CHEMBL1961873, “Compounds: GSK PKIS; Assays: Nanosyn kinase panel” (2012).

Tests used:
[1] = molecular target: Mast/stem cell growth factor receptor Kit (Homo sapiens) (UniProt P10721); details: at 1 µM
[2] = system: Mast/stem cell growth factor receptor Kit (Homo sapiens), P10721 [D816V]; details: at 0.1 µM
[3] = system: Mast/stem cell growth factor receptor Kit (Homo sapiens), P10721 [D816V]; details: at 1 µM
[4] = system: Mast/stem cell growth factor receptor Kit (Homo sapiens), P10721 [T670I]; details: at 0.1 µM
Sequence of Mast/stem cell growth factor receptor Kit (Homo sapiens), P10721 [T670I] (P10721 whole entry T670I): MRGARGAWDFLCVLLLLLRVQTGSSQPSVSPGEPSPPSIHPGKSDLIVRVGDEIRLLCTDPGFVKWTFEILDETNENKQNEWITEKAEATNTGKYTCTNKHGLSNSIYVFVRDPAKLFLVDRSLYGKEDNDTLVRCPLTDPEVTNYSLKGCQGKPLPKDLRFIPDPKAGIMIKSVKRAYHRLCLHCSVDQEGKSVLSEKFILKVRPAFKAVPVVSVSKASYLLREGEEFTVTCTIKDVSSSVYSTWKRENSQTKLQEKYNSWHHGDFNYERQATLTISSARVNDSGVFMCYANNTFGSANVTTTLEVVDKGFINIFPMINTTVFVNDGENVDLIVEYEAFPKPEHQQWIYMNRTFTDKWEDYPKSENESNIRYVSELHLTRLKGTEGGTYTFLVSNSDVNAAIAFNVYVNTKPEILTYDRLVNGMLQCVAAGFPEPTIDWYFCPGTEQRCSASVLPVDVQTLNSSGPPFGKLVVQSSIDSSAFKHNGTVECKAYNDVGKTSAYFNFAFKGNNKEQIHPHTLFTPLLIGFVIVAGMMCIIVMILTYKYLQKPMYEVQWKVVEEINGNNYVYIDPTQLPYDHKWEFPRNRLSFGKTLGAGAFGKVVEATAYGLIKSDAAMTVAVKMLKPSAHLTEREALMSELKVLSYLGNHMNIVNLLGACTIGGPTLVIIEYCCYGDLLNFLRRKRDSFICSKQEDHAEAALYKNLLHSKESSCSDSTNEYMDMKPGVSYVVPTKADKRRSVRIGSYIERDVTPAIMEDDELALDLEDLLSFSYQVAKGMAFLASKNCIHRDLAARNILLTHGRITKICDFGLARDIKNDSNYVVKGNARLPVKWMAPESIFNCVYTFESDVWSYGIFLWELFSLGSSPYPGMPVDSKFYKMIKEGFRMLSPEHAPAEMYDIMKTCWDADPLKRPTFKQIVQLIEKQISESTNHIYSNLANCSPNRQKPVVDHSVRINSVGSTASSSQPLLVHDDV

[5] = system: Mast/stem cell growth factor receptor Kit (Homo sapiens), P10721 [T670I]; details: at 1 µM
[6] = system: Mast/stem cell growth factor receptor Kit (Homo sapiens), P10721 [V560G]; details: at 0.1 µM
Sequence of Mast/stem cell growth factor receptor Kit (Homo sapiens), P10721 [V560G] (P10721 whole entry V560G): as the sequence (P10721 whole entry T670I) above, with V560G, I670T counted along it

[7] = system: Mast/stem cell growth factor receptor Kit (Homo sapiens), P10721 [V560G]; details: at 1 µM
[8] = molecular target: Tyrosine-protein kinase Lck (Homo sapiens) (UniProt P06239); details: at 0.1 µM
Sequence of Tyrosine-protein kinase Lck (Homo sapiens) (P06239 2-509 limits assumed): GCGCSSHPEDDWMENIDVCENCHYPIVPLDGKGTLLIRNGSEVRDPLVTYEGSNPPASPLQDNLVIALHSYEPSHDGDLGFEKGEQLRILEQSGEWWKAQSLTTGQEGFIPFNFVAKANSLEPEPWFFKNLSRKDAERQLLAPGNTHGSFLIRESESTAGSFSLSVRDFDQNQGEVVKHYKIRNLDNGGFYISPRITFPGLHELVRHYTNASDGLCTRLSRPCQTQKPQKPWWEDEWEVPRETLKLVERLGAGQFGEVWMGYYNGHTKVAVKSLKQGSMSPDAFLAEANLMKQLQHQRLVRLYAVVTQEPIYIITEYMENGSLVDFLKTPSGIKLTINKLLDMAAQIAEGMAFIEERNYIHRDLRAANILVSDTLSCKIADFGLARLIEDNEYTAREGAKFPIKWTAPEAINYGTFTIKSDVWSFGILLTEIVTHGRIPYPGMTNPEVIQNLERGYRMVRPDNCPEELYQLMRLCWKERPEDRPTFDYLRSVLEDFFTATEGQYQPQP

[9] = molecular target: Tyrosine-protein kinase Lck (Homo sapiens) (UniProt P06239); details: at 1 µM
[10] = molecular target: Leukocyte tyrosine kinase receptor (Homo sapiens) (UniProt P29376); details: at 0.1 µM
Sequence of Leukocyte tyrosine kinase receptor (Homo sapiens) (P29376 whole entry): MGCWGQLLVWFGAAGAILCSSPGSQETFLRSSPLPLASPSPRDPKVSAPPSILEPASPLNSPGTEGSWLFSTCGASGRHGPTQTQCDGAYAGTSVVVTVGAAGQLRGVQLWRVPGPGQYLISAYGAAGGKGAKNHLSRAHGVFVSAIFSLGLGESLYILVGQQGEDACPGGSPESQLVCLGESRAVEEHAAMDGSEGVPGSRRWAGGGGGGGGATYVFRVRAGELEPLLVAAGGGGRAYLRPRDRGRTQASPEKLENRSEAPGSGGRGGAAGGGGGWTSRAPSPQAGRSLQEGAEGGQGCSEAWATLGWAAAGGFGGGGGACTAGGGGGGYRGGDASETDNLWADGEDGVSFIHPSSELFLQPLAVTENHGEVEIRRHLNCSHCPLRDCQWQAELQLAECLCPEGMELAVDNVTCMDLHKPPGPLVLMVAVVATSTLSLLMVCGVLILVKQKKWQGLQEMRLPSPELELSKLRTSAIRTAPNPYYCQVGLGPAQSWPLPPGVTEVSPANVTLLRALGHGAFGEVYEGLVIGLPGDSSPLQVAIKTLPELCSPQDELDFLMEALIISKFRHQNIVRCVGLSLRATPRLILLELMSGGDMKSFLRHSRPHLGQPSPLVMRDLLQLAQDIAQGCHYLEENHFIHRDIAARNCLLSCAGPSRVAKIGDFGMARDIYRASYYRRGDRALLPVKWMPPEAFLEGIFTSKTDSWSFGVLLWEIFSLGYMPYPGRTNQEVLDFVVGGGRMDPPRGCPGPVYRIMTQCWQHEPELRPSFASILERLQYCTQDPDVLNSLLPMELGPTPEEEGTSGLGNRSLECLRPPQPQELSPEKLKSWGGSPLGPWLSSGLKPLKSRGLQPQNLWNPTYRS

[11] = molecular target: Leukocyte tyrosine kinase receptor (Homo sapiens) (UniProt P29376); details: at 1 µM
[12] = molecular target: Tyrosine-protein kinase Lyn (Homo sapiens) (UniProt P07948); details: at 0.1 µM
Sequence of Tyrosine-protein kinase Lyn (Homo sapiens) (P07948 2-512 limits assumed): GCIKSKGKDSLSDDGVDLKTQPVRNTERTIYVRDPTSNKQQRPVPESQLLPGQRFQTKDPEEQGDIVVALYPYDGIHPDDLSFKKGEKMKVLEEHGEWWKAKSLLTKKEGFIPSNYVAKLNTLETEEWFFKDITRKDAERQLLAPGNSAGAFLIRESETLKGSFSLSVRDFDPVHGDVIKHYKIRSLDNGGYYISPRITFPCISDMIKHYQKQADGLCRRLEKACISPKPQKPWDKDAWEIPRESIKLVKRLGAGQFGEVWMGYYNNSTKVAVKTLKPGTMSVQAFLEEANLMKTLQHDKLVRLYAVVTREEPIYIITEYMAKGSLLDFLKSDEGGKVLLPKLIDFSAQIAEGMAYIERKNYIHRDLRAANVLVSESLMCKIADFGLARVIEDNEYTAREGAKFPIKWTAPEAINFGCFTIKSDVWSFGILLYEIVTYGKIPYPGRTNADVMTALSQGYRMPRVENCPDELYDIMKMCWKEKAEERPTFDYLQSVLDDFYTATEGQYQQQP

[13] = molecular target: Tyrosine-protein kinase Lyn (Homo sapiens) (UniProt P07948); details: at 1 µM
[14] = molecular target: Tyrosine-protein kinase Lyn (Homo sapiens) (UniProt P07948); details: at 0.1 µM; remark: listed apart in the source
[15] = molecular target: Tyrosine-protein kinase Lyn (Homo sapiens) (UniProt P07948); details: at 1 µM; remark: listed apart in the source
[16] = molecular target: T1, Tyrosine-protein kinase Mer (Homo sapiens) (UniProt Q12866); details: at 0.1 µM
T1 sequence (whole entry): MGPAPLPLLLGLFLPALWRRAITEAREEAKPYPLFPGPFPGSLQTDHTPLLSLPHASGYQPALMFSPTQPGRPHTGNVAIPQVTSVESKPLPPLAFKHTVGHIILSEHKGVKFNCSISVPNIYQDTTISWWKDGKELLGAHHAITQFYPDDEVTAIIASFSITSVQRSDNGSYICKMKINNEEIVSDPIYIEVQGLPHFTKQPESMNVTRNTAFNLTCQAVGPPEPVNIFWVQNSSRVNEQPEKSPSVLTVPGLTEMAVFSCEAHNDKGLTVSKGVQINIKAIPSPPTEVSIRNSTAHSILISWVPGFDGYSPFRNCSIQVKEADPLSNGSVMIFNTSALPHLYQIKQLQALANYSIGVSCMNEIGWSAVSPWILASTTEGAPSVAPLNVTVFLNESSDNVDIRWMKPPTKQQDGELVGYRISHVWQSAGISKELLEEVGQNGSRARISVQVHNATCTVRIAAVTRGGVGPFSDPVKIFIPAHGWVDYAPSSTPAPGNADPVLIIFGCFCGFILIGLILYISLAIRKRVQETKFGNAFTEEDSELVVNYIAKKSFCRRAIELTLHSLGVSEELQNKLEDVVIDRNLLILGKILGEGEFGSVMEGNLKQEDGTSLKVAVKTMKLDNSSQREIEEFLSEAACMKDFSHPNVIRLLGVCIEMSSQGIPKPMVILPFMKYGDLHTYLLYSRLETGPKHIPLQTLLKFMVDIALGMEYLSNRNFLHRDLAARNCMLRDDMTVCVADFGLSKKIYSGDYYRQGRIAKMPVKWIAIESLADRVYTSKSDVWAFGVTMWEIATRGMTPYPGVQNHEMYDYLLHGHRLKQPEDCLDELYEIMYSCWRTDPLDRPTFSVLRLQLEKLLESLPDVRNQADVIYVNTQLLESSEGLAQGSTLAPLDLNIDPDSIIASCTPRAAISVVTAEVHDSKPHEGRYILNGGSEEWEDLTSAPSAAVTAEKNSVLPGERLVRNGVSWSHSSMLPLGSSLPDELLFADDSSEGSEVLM

[17] = molecular target: T1, Tyrosine-protein kinase Mer (Homo sapiens); details: at 1 µM
[18] = molecular target: Hepatocyte growth factor receptor (Homo sapiens) (UniProt P08581); details: at 0.1 µM
Sequence of Hepatocyte growth factor receptor (Homo sapiens) (P08581 whole entry): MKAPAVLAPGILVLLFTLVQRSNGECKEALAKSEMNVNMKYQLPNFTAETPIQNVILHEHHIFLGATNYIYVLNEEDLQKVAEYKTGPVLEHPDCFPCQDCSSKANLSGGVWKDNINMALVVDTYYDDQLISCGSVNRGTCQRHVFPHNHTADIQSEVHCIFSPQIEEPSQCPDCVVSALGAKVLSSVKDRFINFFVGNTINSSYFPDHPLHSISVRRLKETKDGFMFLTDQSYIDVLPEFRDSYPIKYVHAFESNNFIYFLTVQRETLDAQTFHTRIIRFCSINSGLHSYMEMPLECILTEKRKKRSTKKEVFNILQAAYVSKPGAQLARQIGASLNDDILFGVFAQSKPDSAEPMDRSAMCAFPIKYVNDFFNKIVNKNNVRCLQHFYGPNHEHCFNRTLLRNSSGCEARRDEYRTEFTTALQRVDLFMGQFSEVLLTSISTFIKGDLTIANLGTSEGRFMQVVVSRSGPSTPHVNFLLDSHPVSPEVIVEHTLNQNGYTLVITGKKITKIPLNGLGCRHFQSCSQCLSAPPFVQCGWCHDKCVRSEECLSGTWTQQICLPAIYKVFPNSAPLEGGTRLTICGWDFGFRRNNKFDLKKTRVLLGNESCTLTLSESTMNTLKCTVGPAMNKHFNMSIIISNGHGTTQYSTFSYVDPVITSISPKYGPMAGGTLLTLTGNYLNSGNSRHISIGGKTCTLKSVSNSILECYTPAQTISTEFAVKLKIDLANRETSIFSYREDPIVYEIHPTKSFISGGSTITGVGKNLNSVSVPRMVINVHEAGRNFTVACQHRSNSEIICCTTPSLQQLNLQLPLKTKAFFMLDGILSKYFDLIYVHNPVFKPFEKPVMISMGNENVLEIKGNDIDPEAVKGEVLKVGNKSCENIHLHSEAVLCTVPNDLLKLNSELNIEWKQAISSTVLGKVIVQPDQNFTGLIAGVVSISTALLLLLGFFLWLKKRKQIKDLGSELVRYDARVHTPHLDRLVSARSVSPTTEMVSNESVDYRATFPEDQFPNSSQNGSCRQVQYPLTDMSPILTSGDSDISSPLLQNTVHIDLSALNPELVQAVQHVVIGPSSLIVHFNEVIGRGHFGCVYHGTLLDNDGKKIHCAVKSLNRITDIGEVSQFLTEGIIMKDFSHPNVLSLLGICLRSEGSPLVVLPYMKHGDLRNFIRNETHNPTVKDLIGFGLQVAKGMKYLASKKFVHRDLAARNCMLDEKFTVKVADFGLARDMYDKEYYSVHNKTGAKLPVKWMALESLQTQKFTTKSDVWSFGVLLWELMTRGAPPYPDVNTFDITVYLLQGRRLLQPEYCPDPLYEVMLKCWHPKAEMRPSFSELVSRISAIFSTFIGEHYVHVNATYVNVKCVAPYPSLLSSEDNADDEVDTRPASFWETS

[19] = molecular target: Hepatocyte growth factor receptor (Homo sapiens) (UniProt P08581); details: at 1 µM
[20] = molecular target: T2, Muscle, skeletal receptor tyrosine-protein kinase (Homo sapiens) (UniProt O15146); details: at 0.1 µM;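 further: values are mean inhibition of MuSK from the GSK PKIS kinase screening panel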
T2 sequence (whole entry): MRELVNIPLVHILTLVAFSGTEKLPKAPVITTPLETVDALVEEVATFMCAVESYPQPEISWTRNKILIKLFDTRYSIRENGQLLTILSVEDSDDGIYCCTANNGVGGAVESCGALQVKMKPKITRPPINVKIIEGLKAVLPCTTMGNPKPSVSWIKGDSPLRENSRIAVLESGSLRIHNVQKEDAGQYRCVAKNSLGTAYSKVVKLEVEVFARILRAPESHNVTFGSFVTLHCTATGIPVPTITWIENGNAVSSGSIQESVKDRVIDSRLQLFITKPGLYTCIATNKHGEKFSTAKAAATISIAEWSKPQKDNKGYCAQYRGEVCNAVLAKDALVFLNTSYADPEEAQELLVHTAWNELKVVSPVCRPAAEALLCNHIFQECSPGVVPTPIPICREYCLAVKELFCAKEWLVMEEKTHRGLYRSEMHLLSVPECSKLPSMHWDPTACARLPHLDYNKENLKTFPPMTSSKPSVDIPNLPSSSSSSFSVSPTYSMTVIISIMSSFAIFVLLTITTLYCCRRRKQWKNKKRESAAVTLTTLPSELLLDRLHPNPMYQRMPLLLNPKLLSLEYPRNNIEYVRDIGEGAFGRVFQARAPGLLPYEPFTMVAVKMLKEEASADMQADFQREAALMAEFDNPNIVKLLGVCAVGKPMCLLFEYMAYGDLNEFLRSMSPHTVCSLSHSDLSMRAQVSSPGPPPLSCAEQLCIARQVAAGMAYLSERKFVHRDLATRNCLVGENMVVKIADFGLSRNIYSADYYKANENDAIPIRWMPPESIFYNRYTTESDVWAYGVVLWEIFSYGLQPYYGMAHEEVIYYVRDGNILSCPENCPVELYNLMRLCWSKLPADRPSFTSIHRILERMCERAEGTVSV

Sequence of Mast/stem cell growth factor receptor Kit (Homo sapiens) (P10721 whole entry): as the sequence (P10721 whole entry T670I) above, with I670T counted along it
Sequence of Mast/stem cell growth factor receptor Kit (Homo sapiens), P10721 [D816V] (P10721 whole entry D816V): as the sequence (P10721 whole entry T670I) above, with I670T, D816V counted along it

SMILES | inhibition [1] [%] | inhibition [2] [%] | inhibition [3] [%] | inhibition [4] [%] | inhibition [5] [%] | inhibition [6] [%] | inhibition [7] [%] | inhibition [8] [%] | inhibition [9] [%] | inhibition [10] [%] | inhibition [11] [%] | inhibition [12] [%] | inhibition [13] [%] | inhibition [14] [%] | inhibition [15] [%] | inhibition [16] [%] | inhibition [17] [%] | inhibition [18] [%] | inhibition [19] [%] | inhibition [20] [%]
Cc1ccc2c(-c3ccnc(Nc4cccc(C(F)(F)F)c4)n3)c(-c3ccccc3)nn2n1 | 47.6 | 0.01 | 6.47 | 2.51 | 3.44 | 2.8 | 10.7 | 8.54 | 42 | 4.14 | 2.99 | 12.6 | 53 | 8.81 | 47.8 | 4.49 | 20 | 13.9 | 10.4 | 4.93
NC(=O)c1cccc(Nc2nccc(Nc3cccc(F)c3)n2)c1 | 82.6 | -0.14 | 2.14 | 0.52 | 7.62 | 2.06 | 32.6 | 2.44 | 15 | 0.75 | 6.92 | 3.6 | 36.1 | 2.42 | 30.6 | 0.08 | 4.99 | 7.98 | 9.64 | 0.8
Cc1nc(-c2ccccc2)n2nc(NCCCN3CCOCC3)ncc12 | 8.46 | 1.35 | 1.56 | 1.72 | 1.33 | -1.38 | 0.39 | 2.08 | 5.01 | 2.89 | 2.41 | 2.4 | 2.59 | 2.14 | 2.72 | 4.66 | 5.5 | 2.77 | 0.32 | 1.84
COc1cccc(-n2ncc3c(N/N=C/c4ccc(C)cc4)ncnc32)c1 | 10.6 | 2.8 | 6.2 | 0.52 | 4.07 | -2.84 | -2.13 | 7.28 | 21.3 | 4.23 | 8.61 | 9.2 | 23.2 | 5.91 | 18.6 | 2.65 | 4.53 | -2.1 | 7.4 | 6.89
Cc1ccc2c(c1)/C(=N/Nc1ccc(S(N)(=O)=O)cc1)C(=O)N2 | 80.1 | -0.66 | -3.04 | 3.2 | 54.4 | 1.27 | 24.4 | 1.15 | 3.66 | 0.21 | 1 | 0.12 | 4.93 | 0.75 | 4.77 | -1.4 | 1.27 | 1.07 | 4.08 | 2.69
O=C1Nc2ccc(-c3cccnc3)cc2C1=Cc1cc(Br)c(O)c(Br)c1 | 3.66 | 3.44 | 2.96 | 3.51 | 0.52 | 0.16 | 2.16 | 3.31 | 13.2 | 4.94 | 23 | 2.95 | 11.1 | 1.54 | 9.06 | 1.25 | 2.23 | 2.89 | 5.75 | 3.42
CCCN1CCCC(c2ccc(Nc3nc(Nc4cc(F)ccc4C(N)=O)c4cc[nH]c4n3)c(OC)c2)C1 (stereo not given) | 13.1 | 4.45 | 4.83 | 2.47 | 3.44 | -0.05 | -0.43 | 1.09 | 6.22 | 95 | 95.5 | 7.48 | 7.83 | 3.89 | 4.64 | 3.05 | 14.1 | 2.96 | 20.6 | 3.6
COc1cc2ncnc(Nc3ccc(C)c(O)c3)c2cc1OC | 40.5 | 44 | 88.3 | 3.54 | 2.94 | 5.53 | 35.8 | 25 | 72.2 | 6.58 | 24.8 | 39.7 | 83.9 | 32.6 | 80.8 | 2.64 | 4.97 | 1.61 | 9.16 | 0.51
Cc1ccc(O)cc1Nc1ccnc2ccc(S(C)(=O)=O)cc12 | 48.2 | 38.2 | 84.5 | 4.38 | 8 | 8.1 | 53.7 | 86.3 | 97.1 | 4.66 | 10.2 | 93.2 | 96.7 | 91.9 | 96.2 | 3.15 | 4.83 | 5.51 | -0.38 | 2.4
CN(C)C(=O)O[C@H]1CN[C@H](C#Cc2cc3ncnc(Nc4ccc(OCc5cccc(F)c5)c(Cl)c4)c3s2)C1 | 3 | 2.35 | -1.14 | 1.09 | 0.88 | 0.04 | 2.8 | 1.92 | 3.02 | 1.7 | 3.95 | 3.87 | 4.57 | 1.48 | 3.94 | 0.43 | 3.05 | 1.84 | 6.26 | 2.98
NS(=O)(=O)c1cccc(-c2cc3ccncc3cc2OCc2ccccc2)c1 | 8.38 | 6.43 | 5.87 | 2.04 | 1.1 | 3.77 | 9.47 | 2.52 | 5.46 | 2.44 | 1.46 | 5.16 | 6.45 | 2.95 | 3.74 | 4.79 | 8.95 | 3.75 | 4.68 | 0.26
Nc1nccc(C#Cc2cncnc2Nc2ccc(OCc3cccc(F)c3)c(Cl)c2)n1 | 2.68 | 3.2 | 2.1 | 1.97 | 1.54 | -1.72 | 1.13 | 1.54 | 8.03 | 3.49 | 2.75 | 3.62 | 3.49 | 3.64 | 1.57 | 2.77 | 9.35 | 4.74 | 8.47 | 4.37
CCn1c(-c2nonc2N)nc2ccc(F)cc21 | 6.81 | 6.28 | 3.76 | 3.59 | 6.26 | -1.12 | -0.91 | 2.91 | 2.85 | 3.51 | 5.25 | 7.21 | 9.59 | 3.75 | 5.9 | 1.51 | 3.19 | 8.56 | 9.65 | 2.27
